# Measured values taken from PubChem BioAssay (NCATS).
# Inconclusive results are not listed. A call without a number means that no potency is given here. The source made the active and inactive calls. The call rests on the fitted dose curve; in most records, active means well fitted curve in the direction sought with a large enough effect; inconclusive means small, poorly fitted or top-dose-only effect, or another doubt; inactive means no such curve, though single readings can be large; an effect the other way counts as inactive or inconclusive.
# Experiments:
# [1] = qHTS assay to identify small molecule inhibitors of chordoma cells - UCH-1 (AID 1259355); settings: UCH-1 chordoma viability, CellTiter-Glo, 48 h, combination, with auranofin plus four topoisomerase inhibitors; series mostly up to 46.1 µM; further: nearly all actives have a fitted effect of over 55% in size
# In short: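 Seed 800 cells per well; incubate overnight at 37 C, 5% CO2. Add test compounds (15 concentrations), then the auranofin–topoisomerase-agent combination. Incubate 48hr, add CellTiter-Glo, wait 30min, read luminescence.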
# [2] = qHTS assay to identify small molecule inhibitors of chordoma cells - UCH-2 (AID 1259356); settings: UCH-2 chordoma viability, CellTiter-Glo ATP luminescence, 48 h; series mostly up to 46.1 µM
# [3] = P-glycoprotein substrates identified in KB-3-1 adenocarcinoma cell line, qHTS therapeutic library screen (AID 1346986); settings: KB-3-1 parental cells viability, CellTiter-Glo, 72 h; series mostly up to 44.5 µM; further: nearly all actives have a fitted effect of over 60% in size
# In short: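 Cells seeded 500/well in DMEM/10% FCS; compounds pinned in dose-response; 72 h incubation; CellTiter-Glo added, 5 min, luminescence. KB-8-5-11 run ±tariquidar to test reversal of P-gp resistance.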
# [4] = Identifying Small Molecule Inhibitors of Pancreatic Cancer Stem Cells (SN12C, Adherent) (AID 1259358); settings: viability/growth inhibition; series mostly up to 46.1 µM;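 further: cell survival measured after 48 h of compound exposure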
# In short: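 Cytotoxicity read by CellTiter-Glo luminescence after 48 h compound exposure at 37C; percent activity scaled between DMSO-treated cells and cell-free wells. Spheroid formats used cells pre-formed 14 days in stem cell media on hydrogel.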
# [5] = Identifying Small Molecule Inhibitors of Pancreatic Cancer Stem Cells (SN12C, Spheroid) (AID 1259360); settings: Potency: SN12C spheroid viability; series mostly up to 46.1 µM
# In short: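 Pre-formed 14-day tumor spheroids or adherent cells dosed and incubated 48 h, 37C, 5% CO2. Viability assessed by CellTiter-Glo.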
# [6] = Identifying Small Molecule Inhibitors of Pancreatic Cancer Stem Cells (Panc1, Adherent) (AID 1259362); settings: Potency: viability; series mostly up to 46.1 µM;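 further: compound exposure lasted 48 h before the viability read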
# In short: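 Spheroids grown 14 days in stem cell media on hydrogel-coated nonadherent plates; 2D lines seeded directly. Compounds added after 4 h attachment, 48 h at 37C, 5% CO2; CellTiter-Glo luminescence normalized to DMSO (no inhibition) and no-cell wells (full inhibition).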
smiles,measurement,setting,value
CCCc1cc(=O)[nH]c(=S)[nH]1,Potency,[1],inactive
same,Potency,[2],inactive
same,Potency,[3],inactive
Cc1ccc(C)c(OCCCC(C)(C)C(=O)O)c1,Potency,[1],inactive
same,Potency,[2],inactive
O=C1c2c(O)cc(O)cc2OC(c2ccc(O)c(O)c2)C1O (stereo not given),Potency,[3],inactive
Cc1ccc(NC(=O)c2ccc(CN3CCN(C)CC3)cc2)cc1Nc1nccc(-c2cccnc2)n1,Potency,[1],inactive
same,Potency,[2],inactive
same,Potency,[4],inactive
same,Potency,[5],inactive
same,Potency,[6],inactive
Clc1ccc(C(Cn2ccnc2)OCc2c(Cl)cccc2Cl)c(Cl)c1 (stereo not given),Potency,[1],inactive
same,Potency,[2],inactive
CN(C)C(=O)[C@H](O)[C@H](Cc1ccccc1)NC(=O)c1cc2cc(Cl)ccc2[nH]1,Potency,[3],inactive
O=C(NCCO[N+](=O)[O-])c1cccnc1,Potency,[1],inactive
same,Potency,[2],inactive
same,Potency,[3],inactive
N=C(N=C(N)N)N1CCOCC1,Potency,[1],inactive
same,Potency,[2],inactive
CC(=O)N1CCN(c2ccc(OC[C@H]3CO[C@](Cn4ccnc4)(c4ccc(Cl)cc4Cl)O3)cc2)CC1,Potency,[1],inactive
same,Potency,[2],inactive
O=C1NC(=O)C(c2ccccc2[N+](=O)[O-])=C1Nc1ccc(O)c(Cl)c1,Potency,[3],inactive
O=C(O)CCNC(=O)c1ccc(N=Nc2ccc(O)c(C(=O)O)c2)cc1,Potency,[1],inactive
same,Potency,[2],inactive
O=C(CCc1ccc(O)cc1)c1c(O)cc(O)cc1O,Potency,[3],inactive
COC(=O)C1=C(C)NC(C)=C(C(=O)OC(C)C)C1c1cccc2nonc12 (stereo not given),Potency,[1],inactive
same,Potency,[2],inactive
CC1Cc2ccccc2N1NC(=O)c1ccc(Cl)c(S(N)(=O)=O)c1 (stereo not given),Potency,[2],inactive
CN(C)c1ccc(O)c2c1C[C@H]1C[C@H]3[C@H](N(C)C)C(=O)C(C(N)=O)=C(O)[C@@]3(O)C(=O)C1=C2O,Potency,[1],inactive
same,Potency,[2],inactive
